# Screening results: PubChem, National Center for Advancing Translational Sciences (NCATS)
# ALDH1A1 inh – qHTS Assay for Inhibitors of Aldehyde Dehydrogenase 1 (ALDH1A1). Aldehyde dehydrogenase 1A1 (Homo sapiens), P00352. Purified ALDH1A1, NADH fluorescence, propionaldehyde substrate. Potency, µM (doses to about 75.3 µM), inactives show at the highest dose activity, negative = inhibition, most hits filed as inhibitors. hit rate 7.3% among 220,000. AID 1030, 2008;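 also: potency is read from the fitted curve at half-maximal effect; plate controls were no enzyme wells and a reference inhibitor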
# IMPase inh – qHTS Assay for Identifying the Cell-Membrane Permeable IMPase Inhibitors; AID 901, 2007; 120,000 tested, under 10 active; inhibition (IP1 accumulation), % at 46.1 µM; CHO-M1 cells, IP1 accumulation, HTRF TR-FRET ratio; active = well fitted curve in the direction sought with a large enough effect in the signal ratio, not every such curve was filed as active; inconclusive = small, poorly fitted or top-dose-only effect, or a change in a side signal; inactive = no such curve, though single readings can be large or run the other way; the % refers to the signal ratio;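 also: cells stimulated with carbachol in lithium chloride buffer; plate controls were DMSO basal wells for no effect and reference inhibitor wells for full effect; higher means more IMPase inhibition seen as more IP1 and lower FRET ratio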
# Target sequence (P97697 whole entry, looked up): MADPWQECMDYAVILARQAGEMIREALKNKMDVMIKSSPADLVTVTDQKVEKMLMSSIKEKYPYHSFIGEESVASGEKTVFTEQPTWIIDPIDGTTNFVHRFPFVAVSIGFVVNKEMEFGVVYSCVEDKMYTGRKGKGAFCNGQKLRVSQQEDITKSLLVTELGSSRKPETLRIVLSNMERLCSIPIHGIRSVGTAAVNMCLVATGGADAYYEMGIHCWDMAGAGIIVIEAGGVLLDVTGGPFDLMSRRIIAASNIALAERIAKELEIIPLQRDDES
#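 Carbachol-driven Gq signalling in CHO-M1 cells (2000/well) generates IP1. Compounds that block IMPase raise IP1 and so reduce the FRET signal from Eu-anti-IP1 and d2-IP1 after a 10 min room-temperature lysis.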
# HPGD inh – qHTS Assay for Inhibitors of HPGD (15-Hydroxyprostaglandin Dehydrogenase); 15-hydroxyprostaglandin dehydrogenase [NAD(+)] (Homo sapiens), P15428; purified HPGD, NADH fluorescence kinetic, PGE2 substrate; Potency, µM, without a hit: at the top dose activity change, negative = inhibition, most hits filed as inhibitors; hit rate 4.3% among 150,000; AID 894, 2007; also: potency is read from the fitted curve at half-maximal effect
# Target sequence (P15428 whole entry, looked up): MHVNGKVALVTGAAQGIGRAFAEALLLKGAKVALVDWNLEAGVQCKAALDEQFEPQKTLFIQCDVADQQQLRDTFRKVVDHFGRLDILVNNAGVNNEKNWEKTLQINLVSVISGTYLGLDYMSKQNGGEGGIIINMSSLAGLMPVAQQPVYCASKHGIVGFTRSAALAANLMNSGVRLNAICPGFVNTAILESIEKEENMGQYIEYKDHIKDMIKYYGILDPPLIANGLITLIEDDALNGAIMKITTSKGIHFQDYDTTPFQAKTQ
#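 20 nM HPGD preincubated 15 min at room temperature with compound in 50 mM Tris-HCl pH 8, 0.01% Tween 20. Started with 1 mM NAD+ and 30 uM prostaglandin E2; NADH fluorescence (360/450 nm) read 5 times over 30-s intervals, last minus first.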
# Starred values were filed as active, the others as inactive; u = inconclusive; x = no result given; [ ] = dose if it differs, or a comment. Shown are actives, neighbours in structure and some others; about 9% of the full set was active somewhere. Unless noted, calls follow the shape of the dose curve; as a rule, active = well fitted inhibition curve with a large enough effect (not every such curve was filed as active); inconclusive = small, poorly fitted or top-dose-only effect, or another doubt; inactive = no such curve, though single readings can be large or run the other way. Unless noted, % is scaled to controls: 0 for no effect and ±100 for the full control effect.
SMILES,ALDH1A1 inh,IMPase inh,HPGD inh
Cc1ccc(OCC(=O)NCc2ccco2)cc1C,u,-3,20µM*
Cc1ccc(C(=O)O/N=C2\CCSc3ccc(C)cc32)cc1,11%,11,-13%
FC(F)Oc1cccc(NC(=S)N2CCN(c3ccccn3)CC2)c1,-6%,x,x
c1ccc(-c2cccc(N3CCC4(CCNCC4)CC3)c2)cc1,u,x,-9%
Cc1ccc(NC(=O)CN2C(=O)c3ccccc3C2=O)nc1,9%,x,x
COc1nsnc1NS(=O)(=O)c1ccc(NC(=S)NC(=O)c2cccnc2)cc1,20µM*,x,x
CCn1c2ccccc2c2nnc(SCCN3CCCCC3)nc21,x,11,x
CSc1nc2ccc(NC(=O)C3CCCO3)cc2s1 (centres undefined),u,-6,28µM*
CN1CCN(C(=O)c2cnn3c(C(F)(F)F)cc(-c4ccc5c(c4)OCO5)nc23)CC1,u,8,25µM*
O=C(CSc1ccccc1)Nc1ccc(N2CCOCC2)cc1,u,0,-8%
Cc1c(NC(=O)c2ccc3ncccc3c2)c(=O)n(-c2ccccc2)n1C,6%,8,-8%
Cc1ccc(OCCOCCN(C)C)c(Cl)c1,-4%,x,4%
COc1ccc(-c2csc(N(CC3CCCO3)C(=O)c3ccco3)n2)cc1 (centres undefined),-5%,1,-16%
Cc1nc2cnc(OCc3ccccc3)nc2n(C)c1=O,-12%,x,x
COc1ccccc1N=C1SCC(=O)N1c1ccccc1OC,20µM*,x,u
Cc1cccc(C2c3[nH]c4ccccc4c3CCN2C(=O)c2cc(CC(C)C)[nH]c(=O)n2)n1 (centres undefined),1%,x,x
COc1ccc(/C=C/C(=O)Nc2ccc(Cl)c(Cl)c2)cc1OC,x,2,x
CCn1c(=O)cc(OCC(=O)N2CCN(c3ccc(F)cc3)CC2)c2ccccc21,-12%,x,x
O=C(COc1ccc2c(c1)CCC2)NCc1ccc(Cl)cc1,-15%,x,-11%
CCOc1nc(C)cc(C)c1S(=O)(=O)c1ccc(Cl)cc1,-6%,x,x
COC(=O)c1sccc1NC(=S)N1CCN(c2cccc(C)c2C)CC1,u,x,-7%
COC(=O)C(CCSC)NC(=O)c1cc2c(n(-c3ccc(Cl)cc3)c1=O)CCCC2=O (centres undefined),x,8,x
CC(C)NC(=O)CCCOc1ccc(Cl)cc1Cl,5%,4,14µM*
CN(C)c1ccc(/C=N/Nc2ccc(-n3ccnc3)nn2)cc1,7.9µM*,15,-9%
COc1ccc2c(c1)S/C(=C\C(=O)c1ccncc1)N2C,14µM*,12,28µM*
SMILES,ALDH1A1 inh,IMPase inh,HPGD inh
CN(C)c1ccnc(Oc2ccc(Cl)cc2)c1C#N,25µM*,11,32µM*
CCc1ccc(C(=O)CC2(O)C(=O)N(Cc3ccc(C)cc3)c3ccccc32)cc1 (centres undefined),x,4,x
CCCOc1ccc(/C=C2\SC(=S)N(CC3CCCO3)C2=O)cc1 (centres undefined),6.3µM*,x,-7%
COC(=O)c1ccc(OC(=O)CS(=O)c2ccccc2[N+](=O)[O-])cc1 (centres undefined),-1%,x,x
Cc1ccc2c(c1)cc(CN(C(=O)N1CCOCC1)C1CCCC1)c1nnnn12,2%,x,x
Cc1ccc(N(CCC#N)C(=O)CCl)cc1C,0.35µM*,-5,-4%
CCOC(=O)C1=C(C)N(C)C(=S)NC1c1ccccc1 (centres undefined),u,-10,-8%
CC1CN(C(=O)c2ccccc2)c2ccccc2NC1=O (centres undefined),0%,x,-7%
CCOCCCn1c(C)nc2c(c1=O)c1nc3ccccc3nc1n2-c1ccc(C)cc1,8%,-6,-16%
O=c1[nH]c(SCc2cccc(Cl)c2)nc2c1CCCC2,-9%,2,x
Brc1ccc(OCCCCCN2CCOCC2)cc1,-13%,x,x
CCOc1ccc(NC(=O)CSc2nnc3scc(-c4ccccc4)n23)cc1,x,-6,x
CCCC(=O)C1=C(O)C(C(=O)OC)C(C)(C)CC1=Nc1ccncc1 (centres undefined),-1%,-12,-13%
CCOc1ccc(NC(=O)C2CC(=O)OC2c2ccccc2)cc1 (centres undefined),25µM*,x,x
Cc1ccc(Cn2c(SCCN3CCCCC3)nc3c2c(=O)[nH]c(=O)n3C)cc1,u,8,28µM*
O=C(/C=C/c1ccc([N+](=O)[O-])cc1)N(c1ccccn1)C1CCCCC1,13µM*,x,x
CCOC(=O)CCN1C(=O)[C@H]2[C@H]3[C@H](O)[C@H](O)C/C(=N/OC[C@@H](O)COCc4ccco4)[C@@H]3CC[C@@H]2C1=O,1%[13.5 µM],x,x
CCOCCSc1nc2c(c(=O)[nH]c(=O)n2C)n1CCCc1ccccc1,-2%,0,-17%
Clc1ccc(N2COC3c4cccc5cccc(c45)C32)cc1 (centres undefined),-12%,3,-13%
CCCCC1=CC2=CC(=O)C(C)(OC(=O)CC)C(=O)C2=CN1CCc1ccccn1 (centres undefined),4%[13.5 µM],x,-2%
c1ccc(C(c2ccccc2)N2CCN(Cc3nnnn3C3CCCC3)CC2)cc1,11µM*,1,-4%
CC(O)CNC(=O)C1CCN(Cc2ccc(OCc3ccccc3)cc2)CC1 (centres undefined),20µM*,6,-4%
COc1ccc(/C=N/NC(=O)CSc2ccccc2)cc1OC,u,x,-10%
Cn1c(CO)cnc1SCc1ccc(Cl)cc1,11%,-3,-2%
Cc1ccccc1N1CCN(C(=O)c2ccccc2NC(=O)c2ccccc2C(=O)O)CC1,-5%,x,x
SMILES,ALDH1A1 inh,IMPase inh,HPGD inh
Cc1ccc(Sc2c(C)nn(C(=O)c3cccc(S(=O)(=O)N4CCOCC4)c3)c2C)cc1,u,5,u
CCOC(=O)c1sc(-c2ccc(Br)cc2)cc1N,-1%,-3,-26%
CCN(CC)C(=O)Oc1ccc2c(=O)c(-c3ccc(OC)cc3)coc2c1,u,3,-7%
C=CCSc1nnc2c(n1)[nH]c1c(C)cccc12,u,9,16µM*
CN(C)CCCNC(=O)CC(c1ccc(F)cc1)c1ccco1 (centres undefined),5%,-3,-4%
O=C(O)CSc1ccc2ccccc2n1,-58%,u,-18%
CCCC(=O)NC(=S)Nc1sc2c(c1C(N)=O)CCC2,8.9µM*,x,25µM*
COC(=O)C1CCN(C2CC(=O)N(c3cc(C)cc(C)c3)C2=O)CC1 (centres undefined),-18%,x,x
COc1ccc(S(=O)(=O)NCC(c2cccnc2)N2CCN(c3ccccc3)CC2)cc1C (centres undefined),13µM*,8,-16%
O=C(CSc1ncnc2c1oc1ccccc12)NCc1ccco1,11µM*,u,8.9µM*
Cc1ccc2c(c1)oc(=O)n2CC(=O)c1ccccc1,-6%,x,x
COc1ccc(NC(=O)CSc2ccc3nnc(-c4cccnc4)n3n2)c(OC)c1,40µM*,x,x
Cc1ccccc1NCCNc1ccccc1C,4%,5,-12%
CN(C)c1ccc(/C=N/O)cc1,-1%,x,x
CCC1CCCCN1CC(=O)c1c(C)[nH]c2ccccc12 (centres undefined),-15%,23,-12%
COC(=O)c1ccccc1NC(=O)CSc1nc(=O)cc(N)n1-c1ccccc1,x,-17,x
O=c1oc2cc(O)ccc2cc1-c1nnc(Nc2ccccc2F)s1,x,-17,x
O=C(CSc1nc2ncc(Br)cc2[nH]1)Nc1ccc2c(c1)OCO2,25µM*,10,x
O=C(NCC1CCCO1)c1ccc(S(=O)(=O)N2CCC(c3nc4ccc(Cl)cc4[nH]3)CC2)cc1 (centres undefined),-6%,4,-24%
